Reference: PubChem BioAssay AID485314 (National Center for Advancing Translational Sciences (NCATS), 2010)
The campaign covered roughly 340,000 compounds. About 4,500 (1.3%) were called active. Roughly 5% stayed inconclusive and do not appear here. The entries come from a sample that favours actives as a whole. Unmarked numbers belong to inactive results. Calls come from the whole dose curve; as a rule, active = well fitted inhibition curve with a large enough effect; inconclusive = small, poorly fitted or top-dose-only effect, or another doubt; inactive = no such curve, though single readings can be large or run the other way.

target: DNA polymerase beta (Homo sapiens) (UniProt P06746); experiment: qHTS Assay for Inhibitors of DNA Polymerase Beta; conditions: Pol beta primer extension/strand displacement, fluorescence kinetic; series mostly up to 114 µM; activity change, negative = inhibition: at the top concentration
Method in brief: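 Values derive from four-parameter Hill fits of normalized kinetic data: reads at 0 and 10 min following addition of 50 nM substrate to 10 nM Pol beta preincubated 15 min with compound.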
% is set by controls: 0 for no effect and ±100 for the full control effect; potency is the fitted concentration of half-maximal effect.

Point of comparison: `Cc1cc(Cl)ccc1OCC(=O)N(Cc1ccc(N(C)C)cc1)C1CCS(=O)(=O)C1` (stereo not given), “activity change, negative = inhibition” value 8.42%. Against it:
- CC1CCC2(CC1)N=C(c1ccccc1)C(=O)N2CC(=O)Nc1ccc(F)c(Cl)c1 (stereo not given) — higher, 8.62%
- O=C(Nc1ccc2nc(SCCOc3ccccc3)sc2c1)c1ccco1 — lower, 6.94%
- CCS(=O)(=O)C1=NSC2=NC(=O)/C(=C\c3ccc(OS(=O)(=O)c4ccccc4)cc3)C(=N)N21 — lower, 0.694%
- CCS(=O)(=O)C1=NSC2=NC(=O)/C(=C\c3cc(C)n(-c4cccc(OC)c4)c3C)C(=N)N21 — lower, -1.06%
- CC(C)(C)c1ccc(C(=O)Nc2ccc3c(c2)CCCN3C(=O)c2cccs2)cc1 — higher, 47.1%
- CCC1C/C(=C/c2cccs2)C(=O)/C(=C/c2cccs2)C1 (stereo not given) — lower, -21.1%
- CC(C)c1ccc(NC(=O)c2ccc3c(O)c(S(=O)(=O)c4ccccc4)c(=O)[nH]c3c2)cc1 — lower, 2.35%
- CCOC(=O)C1CCN(C(=O)CSc2c3c(nc4ccc(Cl)cc24)CCCC3)CC1 — lower, -25.2%
- COCCNC(=O)c1ccc2c(c1)N(Cc1cccc(Cl)c1)C(=O)c1ccccc1S2(=O)=O — lower, -11.6%
- Cc1ccc2nc(-c3ccncc3)cc(C(=O)Nc3ccc4c(c3)OCCO4)c2c1 — higher, 10.7%
- Cc1ccc2nc(-c3ccccn3)cc(C(=O)Nc3ccc4c(c3)OCO4)c2c1 — lower, -4.44%
- Cc1ccc(Nc2ccc3cc(S(=O)(=O)N4CCCCC4)ccc3n2)cc1F — higher, 16.8%
- COc1ccccc1OCCOc1ccc(/C=C2\C(=N)N3N=C(C)SC3=NC2=O)cc1 — lower, -15.8%
- Cc1ccccc1OCCOc1ccc([N+](=O)[O-])cc1/C=N/n1cnnc1 — lower, 2.22%
- CSc1ccccc1NC(=O)CCS(=O)(=O)c1nc(-c2cccs2)cc(C(F)(F)F)n1 — lower, -1.2%
- COc1cccc(Cn2c(SCc3ccc(C(=O)N4CCCCC4)cc3)nc3ccncc32)c1 — higher, 55.1%
- N#Cc1ccsc1NC(=O)CN1CCN(S(=O)(=O)c2cc(Cl)ccc2Cl)CC1 — lower, -2.37%
- COc1ccc(Cl)cc1S(=O)(=O)N1CCN(CC(=O)C(C)(C)C)CC1 — lower, -0.0725%
- O=C(NCCc1ccccc1)c1ccc2c(c1)N(Cc1ccc(F)cc1)C(=O)c1ccccc1S2(=O)=O — higher, 8.98%
- CCc1ccc(NC(=O)COC(=O)c2cccs2)cc1 — lower, 0.301%
- NC(=O)c1ccc(NC(=O)COC(=O)C(Cc2ccccc2)NC(=O)c2ccccc2)cc1 (stereo not given) — higher, 21.6%
- Cc1cccc(NC(c2cccc(F)c2)c2ccc3ccc(C)nc3c2O)n1 (stereo not given) — lower, -16.3%
- Cc1ccc(-c2nc3cccc(C)n3c2Nc2ccc3c(c2)OCCO3)cc1 — higher, 26.9%
- COc1cccc(CNC(=O)c2ccc3c(c2)N(Cc2ccc(C(F)(F)F)cc2)C(=O)c2ccccc2S3)c1OC — lower, 0.414%
- Cc1ccccc1-c1nc2scc(CCNC(=O)C(=O)Nc3ccc(F)cc3F)n2n1 — lower, -10.8%
- O=C(Cn1cc(SCc2ccccc2)c2ccccc21)N1CCCCC1 — lower, 2.46%
- COCC(=O)N1CCCC(C(=O)c2ccc(C(F)(F)F)cc2)C1 (stereo not given) — higher, 23.9%
- O=C(c1ccc(C(F)(F)F)cc1)C1CCCN(C(=O)c2csnn2)C1 (stereo not given) — lower, 3.97%
- CCOC(=O)c1c(NC(=O)CSc2cn(CCNC(=O)c3cccc(C(F)(F)F)c3)c3ccccc23)sc2c1CCC2 — lower, 1.43%
- Cc1ccc(-n2ncc3c(NCCCn4ccnc4)ncnc32)cc1Cl — lower, 0.21%
- CCC(CC)C(=O)Nc1ccc(S(=O)(=O)Nc2nccs2)cc1 — higher, 17.1%
- O=C(Nc1ccc(S(=O)(=O)Nc2nccs2)cc1)c1cc(=O)[nH]c2ccccc12 — higher, 14.3%
- COc1ccc(CCNc2ncnc3c2cnn3-c2ccc(C)cc2)cc1 — lower, 6.86%
- CCOC(=O)C(Cc1ccc(N)cc1)N1C(=O)c2ccccc2C1=O (stereo not given) — lower, -23.2%
- COc1ccc(CNC(=O)C(Cc2ccccc2)n2cccc2)cc1 (stereo not given) — lower, -10.3%
- COc1cc(OC)cc(C(=O)Nc2c(C(=O)Nc3ccc(F)cc3)oc3ccccc23)c1 — lower, -2.89%
- CCOC(=O)c1ccc(N2C(=O)c3n[nH]c(-c4ccco4)c3C2c2ccc(O)cc2)cc1 (stereo not given) — higher, 22.2%
- CCn1cc(C(=O)NCc2ccc(C)cc2)c(=O)c2cc(S(=O)(=O)N3CCc4ccccc4C3)ccc21 — higher, 27.3%
- CCc1nnc(NC(=O)/C=C/c2ccc(C)o2)s1 — lower, -10.9%

With `CS(=O)(=O)c1ccc2c(c1)SC1=NC(=O)/C(=C/c3ccco3)C(=N)N12` the Potency was 31.6 µM (active).
With `CC(C)(C)C1C/C(=C/c2ccco2)C(=O)/C(=C/c2ccco2)C1` (stereo not given) the Potency was 10 µM (active).
For `Cc1ccc2nc(-c3ccncc3)cc(C(=O)Nc3ccc(OC(F)F)cc3)c2c1`, the Potency was 8.91 µM (active).
For `COc1ccccc1OCCOc1ccc(/C=N/n2cnnc2)cc1`, the Potency was 44.7 µM (active).
`O=C(CN1CCN(S(=O)(=O)c2cc(Cl)ccc2Cl)CC1)c1ccc(O)c(O)c1` was tested, and the Potency was 3.16 µM (active).
In the case of `O=C(COC(=O)[C@H](Cc1ccccc1)NC(=O)c1cccs1)Nc1cc(F)ccc1F`, the Potency is reported as 79.4 µM (active).
In the case of `O=[N+]([O-])C(=c1ccc2c(c1)N1C3=C(CCCC3)CC3CCCCC31N=2)[N+](=O)[O-]` (stereo not given), the Potency is reported as 39.8 µM (active).
In the case of `Cc1cnc(C(=O)N2CCCC(C(=O)c3ccc(C(F)(F)F)cc3)C2)cn1` (stereo not given), the Potency is reported as 14.1 µM (active).
`O=C(Nc1ccc(S(=O)(=O)Nc2nccs2)cc1)c1cc(-c2ccncc2)nc2ccccc12` was tested, and the Potency was 15.8 µM (active).
For `Cc1ccc(C)n1C(Cc1ccccc1)C(=O)O` (stereo not given), the Potency was 10 µM (active).
